Test results as given in PubChem BioAssay (NCI).
About 83,000 compounds went through this panel and 20% of them were active in at least one assay; those are over-represented in the sample as a whole.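 Single-dose data. Exposure time 48 hours. Values below 10 considered active.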 Active and inactive are the calls of the source.

Tests used:
Assay in all cases: NCI-60 one-dose screen, 48 h (100 = growth as untreated, 0 = no growth, -100 = all killed)
Settings in all cases: 10 µM unless noted
[1] = tested on: HT29 colon
[2] = tested on: SNB-75 CNS
[3] = tested on: SNB-19 CNS
[4] = tested on: U251 CNS
[5] = tested on: PC-3 prostate
[6] = tested on: SK-MEL-5 melanoma
[7] = tested on: UACC-62 melanoma
[8] = tested on: LOX IMVI melanoma
[9] = tested on: SK-MEL-28 melanoma
[10] = tested on: SK-MEL-2 melanoma
[11] = tested on: EKVX NSCLC
[12] = tested on: SN12C renal
[13] = tested on: UO-31 renal
[14] = tested on: ACHN renal
[15] = tested on: CAKI-1 renal
[16] = tested on: A498 renal
[17] = tested on: TK-10 renal
[18] = tested on: MOLT-4 leukemia
[19] = tested on: SR leukemia
[20] = tested on: CCRF-CEM leukemia

Measured: growth

CCSc1nnc2n(Cc3ccccc3)c(=O)c3c(C)c(C(N)=O)sc3n12
inactive: [1] 100% | [2] 69.4% | [3] 108% | [4] 103% | [5] 97.3% | [6] 95.8% | [7] 97.7% | [8] 95.6% | [9] 109% | [10] 102% | [11] 99% | [12] 103% | [13] 67% | [14] 93.7% | [15] 85.8% | [16] 84.2%

O=C(/C=C/c1ccccc1)CC(c1ccccc1)N1CCOCC1 (stereo unspecified)
inactive: [2] 105% | [3] 71.8% | [5] 89% | [6] 98.9% | [7] 85.4% | [9] 107% | [11] 117% | [12] 94.5% | [13] 61.3% | [17] 77% | [14] 87.8% | [15] 103% | [18] 78.4%
active: [1] -39.3% | [4] 0.707% | [8] -92% | [10] -24.5% | [19] -7.57%

O=C(NN(C(=O)c1ccccc1)c1cccs1)c1ccccc1
inactive: [1] 98.5% | [2] 90.7% | [3] 100% | [4] 111% | [5] 83.4% | [6] 101% | [7] 88.1% | [8] 93.7% | [9] 115% | [10] 107% | [11] 112% | [12] 97.1% | [13] 66.1% | [17] 91.7% | [14] 104% | [15] 110% | [20] 93.8% | [18] 107% | [19] 100%

c1cnc2n[nH]c(Nc3ncnc4c3sc3ncccc34)c2c1
inactive: [1] 95.4% | [2] 84% | [3] 101% | [4] 97.1% | [5] 104% | [6] 102% | [7] 87.1% | [8] 85.6% | [9] 99% | [10] 103% | [12] 99.7% | [13] 98.5% | [17] 103% | [14] 97.8% | [15] 104% | [16] 91.3% | [20] 88.6% | [18] 97.9% | [19] 101%

Clc1ccc2nc(Cl)c3ccccc3c2c1
active: [2] -15.3% | [13] 4.03% | [17] 9.12% | [14] 1.26% | [19] 1.29%
inactive: [1] 44.5% | [3] 53.2% | [4] 20.2% | [5] 84.2% | [6] 84.4% | [7] 96.2% | [8] 83.2% | [9] 97.6% | [10] 99% | [12] 87.3% | [15] 76.7% | [16] 19.7% | [20] 81.6% | [18] 83%

C/C(=N\N1CC(=O)NC1=O)c1ccc([N+](=O)[O-])o1
inactive: [1] 102% | [2] 96.4% | [3] 99.3% | [4] 102% | [5] 93.8% | [6] 93.4% | [7] 83.2% | [8] 67.5% | [9] 117% | [10] 106% | [11] 90.8% | [12] 102% | [13] 85.1% | [14] 105% | [15] 109% | [16] 76.7% | [20] 106% | [18] 99.5% | [19] 95.9%

O=C1Nc2ccccc2C12Nc1cc(Cl)ccc1S2 (stereo unspecified)
inactive: [1] 95.4% | [2] 59.8% | [3] 94% | [4] 98.5% | [5] 44.5% | [6] 81.7% | [7] 80.9% | [8] 86.3% | [9] 138% | [10] 130% | [11] 74% | [12] 94.7% | [13] 69.6% | [17] 141% | [14] 99.6% | [15] 70.7% | [18] 60.1%

C/C(=N/N=C(N)N)c1ccc(Cl)cc1
active: [10] -5.11%
inactive: [1] 80.9% | [2] 81.3% | [3] 92.6% | [4] 89.4% | [5] 42.3% | [6] 94.1% | [7] 91.2% | [8] 86.5% | [9] 178% | [11] 87.8% | [13] 78.2% | [17] 55.3% | [14] 96.1% | [16] 188% | [20] 87.9% | [18] 145% | [19] 83.3%

COc1cccc(C2C(C#N)=C(N)Oc3cc(OC)ccc32)c1 (stereo unspecified)
active: [1] -21.2% | [4] 3.36% | [5] -2.64% | [6] -4.55% | [20] -1.19% | [18] 1.42% | [19] -30.3%
inactive: [2] 46.1% | [3] 44.1% | [7] 30.9% | [8] 13.2% | [9] 56.2% | [10] 19.8% | [12] 24.9% | [13] 41.6% | [17] 50.6% | [14] 29.7% | [15] 20.6%

O=C(OCCBr)c1ccc(Cl)c([N+](=O)[O-])c1
active: [4] -31.7%
inactive: [1] 45.4% | [2] 104% | [3] 38.9% | [5] 70% | [6] 113% | [7] 104% | [8] 91.1% | [9] 60% | [10] 94.1% | [12] 102% | [13] 88.9% | [17] 106% | [14] 104% | [18] 83.7% | [19] 86.5%

COc1ccc2[nH]cc(/C=C3/C(=O)Nc4ccc(F)cc43)c2c1
inactive: [1] 79.1% | [2] 43.2% | [3] 88.2% | [4] 80.1% | [5] 76.4% | [6] 93.1% | [7] 73.5% | [8] 74.9% | [10] 91.7% | [11] 77.2% | [12] 78.2% | [13] 73.1% | [17] 104% | [14] 68.4% | [15] 62.4% | [16] 76% | [20] 63.2% | [18] 61.6% | [19] 83.2%

Cn1cc(-c2csc(-c3cn(C)c4ncccc34)n2)c2cc(F)cnc21
inactive: [1] 69.8% | [2] 75.2% | [3] 83.3% | [4] 82.4% | [5] 65% | [6] 60.6% | [7] 65.3% | [8] 72.4% | [10] 98.7% | [11] 77.7% | [12] 88.9% | [13] 99.1% | [17] 104% | [14] 94.4% | [15] 66% | [16] 72.9% | [20] 67.4% | [18] 80.1%

O=C(NCCCO)c1cc(Cl)ccc1O
active: [1] 3.68% | [5] 7.13% | [7] 9.67% | [10] -19%
inactive: [2] 27.8% | [3] 31.1% | [4] 12.3% | [6] 18.4% | [8] 13.3% | [9] 38% | [12] 12.9% | [13] 48.1% | [17] 24.9% | [14] 14.6% | [16] 53.2% | [18] 33.2% | [19] 26.1%

COc1ccc(-c2cnnn2-c2cc(OC)c3c(c2)OCO3)cc1
active: [1] 1.26% | [4] 3.74% | [5] 4.25% | [20] 0.869% | [18] 4.11% | [19] -30.4%
inactive: [2] 23.1% | [3] 39.4% | [6] 18.1% | [7] 26.8% | [8] 17.8% | [9] 55% | [10] 22.4% | [12] 36.8% | [13] 50% | [17] 40% | [14] 38.8% | [15] 29.6%

COc1ccc(-n2nnc(C(=O)O)c2-c2cc(OC)c(OC)c(OC)c2)cc1
inactive: [1] 97.2% | [2] 95.5% | [3] 104% | [4] 95.9% | [5] 106% | [6] 104% | [7] 109% | [8] 94.9% | [9] 104% | [10] 95% | [12] 105% | [13] 110% | [17] 93.2% | [14] 105% | [15] 102% | [20] 105% | [18] 94% | [19] 85.4%

NC(N)=NC(N)=NCCCc1ccccc1
inactive: [1] 68.2% [100 µM] | [2] 57.5% [100 µM] | [3] 77.8% [100 µM] | [4] 83.7% [100 µM] | [5] 52.7% [100 µM] | [6] 28.6% [100 µM] | [7] 88.4% [100 µM] | [8] 57.4% [100 µM] | [10] 70.7% [100 µM] | [11] 31.8% [100 µM] | [12] 79.3% [100 µM] | [13] 65.9% [100 µM] | [17] 63.3% [100 µM] | [14] 65.8% [100 µM] | [15] 63.7% [100 µM] | [16] 68.3% [100 µM] | [20] 69.1% [100 µM] | [18] 73.8% [100 µM]

N#CCCN(CCO)c1ccccc1
inactive: [1] 93.7% | [2] 100% | [3] 101% | [4] 101% | [5] 86.7% | [6] 99.9% | [7] 103% | [8] 107% | [9] 108% | [10] 101% | [12] 97.6% | [13] 89.5% | [17] 93.7% | [14] 106% | [16] 96.4% | [18] 90% | [19] 86.3%

CCC(C)CC(C)C(=O)c1c(O)ccn(O)c1=O (stereo unspecified)
active: [7] 3.01% | [8] 6.78% | [13] 6.43% | [18] 9.61%
inactive: [1] 97.3% | [2] 49.3% | [3] 18.6% | [4] 11.1% | [5] 24.5% | [6] 25.3% | [9] 29% | [10] 41.9% | [17] 83.7% | [14] 16.6% | [15] 40.3% | [20] 15.8% | [19] 22.9%
